Experimental data from ChEMBL document CHEMBL3988442, “University of Dundee, Small-Polar-MMV Screening Library” (2021).
In all, about 48,000 compounds went through this assay and about 13,000 (27%) showed an effect of 50% or more. Some of the results follow.

The molecules below were run on Wolbachia pipientis (assay: Anti-Wolbachia Cell-Based Screen). Settings: 5 µM.
Type: functional
Parameters: scale not given: in the data most compounds retested in dose-response had high values

SMILES | Percent Effect [%]
COCC1CN(C(=O)Cc2ccc(F)cc2)Cc2ccnn2C1 (stereo unspecified) | 27.63
CNc1cccc(C2CCCN(C(=O)Cc3ccccc3)C2)n1 (stereo unspecified) | 110.2
O=C(O)C(c1ccc(Cl)c(F)c1)N1CCN(Cc2ccccn2)CC1 (stereo unspecified) | 0.4357
CC(C)c1ccc(OCCC(=O)N(C)C)cc1 | 6.13
CNC(=O)Cc1noc(Cc2cccc(Cl)c2)n1 | 10.38
CCOc1ccc(Cl)c(C(=O)N2CCCSCC2)n1 | 87.04
CN(C)C(=O)Cc1ccc(NC(=O)NC2CCCCC2)cc1 | 10.45
CCN(Cc1ccc(F)c(F)c1)Cc1nc2c(cnn2C)c(=O)[nH]1 | 128.6
Cc1nc(CN(C)Cc2nc(-c3sccc3C)oc2C)no1 | -9.354
Cc1nc2ccc(C(=O)N(CCC#N)CCC#N)cc2nc1C | -2.079
CC(=O)N(c1ccc(C)cc1)c1nc(CN2CCCC(C)C2)cs1 (stereo unspecified) | 4.19
CC(C)c1noc(CCNC(=O)C2COc3ccccc3C2)n1 (stereo unspecified) | -14.38
CCc1csc(C2CCCN(C(=O)c3ccc4c(c3)OCO4)C2)n1 (stereo unspecified) | -10.1
CCO[C@@H]1CO[C@@]2(CCCN(S(=O)(=O)c3cccnc3)C2)C1.O=C(O)C(F)(F)F | -5.792
CC(C)CCN1C(=O)CC(N(C)Cc2nc3ccccc3c(=O)[nH]2)C1=O (stereo unspecified) | -3.315
COc1cc(Cl)ccc1C(=O)NCC(=O)Nc1nccs1 | -9.549
Cn1cc(C(=O)N2CCCC(c3ccncc3)C2)cn1 (stereo unspecified) | 78.37
CC(C)(C)c1ccc(C2(C(=O)NCCCS(C)(=O)=O)CC2)cc1 | -6.927
Cn1nc2c(cc1=O)CN(Cc1nc(C3CC3)no1)CC2 | 27.59
CN(C)C(=O)CCC1CCCN(Cc2ccc(-c3cccnc3)cc2)C1 (stereo unspecified) | -4.388
O=C(NCCNC(=O)C1CCN(c2ncccn2)CC1)c1ccoc1 | -1.676
CC1(C)Cc2cc(-c3cncn3CCNC3CCS(=O)(=O)C3)ccc2O1.Cl (stereo unspecified) | 102.8

SMILES | Percent Effect [%]
CCOCCOC(C)C(=O)Nc1nccn1Cc1ccccc1 (stereo unspecified) | -11.15
COc1cc(NC2CCCNC2)cc(OC)c1 (stereo unspecified) | -9.333
CNC(=O)C1CC(=O)N(c2cccc(F)c2)C1 (stereo unspecified) | -1.566
CCN1CCC(CC(=O)NCC(O)c2cccc(OC)c2)CC1 (stereo unspecified) | 5.929
CN(C)CCO[C@@H]1CC[C@H]2[C@H]1OCCN2C(=O)c1ccccc1F | 79.95
O=C(Cn1ccc2c(Cl)cccc21)Nc1nc[nH]n1 | 213.7
O=C(NCCCn1cnnc1)C1CCCN(C2CCCC2)C1 (stereo unspecified) | 8.155
CCC(NC(=O)c1cc(CC(C)C)nn1C)c1cc(C)ccn1 (stereo unspecified) | 6.008
CCc1cnc(CNC(=O)NC2CC(C)(C)OC2(C)C)s1 (stereo unspecified) | 0.9333
O=C(c1ccc(Br)s1)N1CCN(Cc2ccc(OC(F)(F)F)cc2)CC1 | -12.95
O=S(=O)(CCCN1CCOC(Cn2cccn2)C1)c1ccccc1 (stereo unspecified) | 7.752
CCS(=O)(=O)N1CCCC(Cc2cnccn2)C1 (stereo unspecified) | 118.2
CN(C)CCCn1ccnc1C1CCCN(c2cc(N)ncn2)C1 (stereo unspecified) | -5.782
CCOCCCC(=O)Nc1ccc(OCc2noc(C3CC3)n2)cc1 | 20.67
CC(C)(C)NC[C@@H]1CCC[C@@H]2CN(Cc3csnn3)C[C@@H]21.O=C(O)C(F)(F)F.O=C(O)C(F)(F)F | 1.989
CC(=O)Nc1ccc(CNC(=O)CNCc2sc(C)nc2C)cc1 | -27.38
CC(C(=O)N1CCCC1)N1CCC(c2nccn2Cc2cscn2)CC1 (stereo unspecified) | 9.079
Cc1cc(C)n(CC2CCCN2Cc2ncc(C(C)(C)C)o2)n1 (stereo unspecified) | 98.37
COc1cccc(CC(=O)N2CC[C@@H]3CN(C)S(=O)(=O)[C@@H]3CC2)c1 | 102.6
COCCN1CCC(CNC(=O)c2cc(C)cc(C)c2)C1 (stereo unspecified) | 11.6
COC(=O)C(NC(=O)C1CCCC1)c1cc(F)ccc1F (stereo unspecified) | 111.2
CCc1nc(C)c(-c2nccn2CC2CC(=O)N(CC)C2)[nH]1 (stereo unspecified) | -26.8

SMILES | Percent Effect [%]
CN(C)C(C(=O)NCC1(Cn2cccn2)CC1)c1ccc(F)cc1 (stereo unspecified) | -7.743
CN(Cc1csc(-c2ccccc2)n1)Cc1ncccc1C(=O)O | 4.154
Cc1cnn(C2CN(Cc3nc(-c4ccco4)no3)C2)c1 | -0.024
CNC(=O)N1C[C@H]2N(c3ncccn3)CCC[C@@]2(C(=O)NCC2CC2)C1 | 110.5
CCCOc1ccc(C(=O)N2CC[C@H]3CC[C@@H](C2)N3)cc1Cl | -21.75
Cc1nc(C)c(C)c(N2CCC(NCCOc3ccccc3)CC2)n1 | 8.772
Cc1noc(C2CCC3(CCN(C(=O)c4ccn(C)n4)CC3)O2)n1 (stereo unspecified) | 89.59
CC(CCNC(=O)NCCc1ccc(S(N)(=O)=O)cc1)c1ccccc1 (stereo unspecified) | 2.961
CN1CCCC(C(=O)N2CCC(Oc3ncccn3)CC2)C1 (stereo unspecified) | 16.76
Cn1cc(CNC2CC3(CCN(CC4CC4)CC3)c3ccccc32)cn1.O=C(O)C(F)(F)F.O=C(O)C(F)(F)F.O=C(O)C(F)(F)F (stereo unspecified) | -14.88
O=C(NCC1Cn2nnc(-c3ccsc3)c2CO1)N1CCCC1 (stereo unspecified) | -5.299
CN(Cc1ccccn1)C(=O)c1nn(C)c2c1CCN(CC1CC1)C2.O=C(O)C(F)(F)F.O=C(O)C(F)(F)F.O=C(O)C(F)(F)F | -10.9
Cc1cnc(N2CCC3(CCN(Cc4csc(C)n4)C3=O)C2)nc1.O=C(O)C(F)(F)F (stereo unspecified) | 101.3
COCc1cc(N2CCOCC2)n2nccc2n1 | 9.055
Cc1noc(C)c1C(=O)NCCN1CCN(c2ccccc2)CC1 | 7.051
CN(C)C(=O)N1C[C@@H](C(=O)NCc2ccco2)C[C@H]2OCC[C@H]21 | 111.8
O=C(c1ccc(N2CCCC2)nn1)N1CCCc2cc(F)c(F)cc21 | -2.029
O=C(CN1CCSC2(CCCCC2)C1)NCC(F)(F)F | -26.69
O=C1CC(N(C(=O)c2csc(-c3ccccc3)n2)C2CC2)C(=O)N1 (stereo unspecified) | -6.994
COc1ncc(C(=O)N2CCCC3(C=Cc4ccccc4O3)CC2)cn1 (stereo unspecified) | 1.868
O=C(CN1CCOC(c2ccc(Cl)c(Cl)c2)C1)NCc1ccco1 (stereo unspecified) | -33.51
COc1ccc(Br)cc1SCCC(N)=O | 101.3
